We go through 40 compounds from PubChem BioAssay.

SMILES strings stand for the structures. Values without a mark were called inactive. How the calls were made is not given here.

In this assay the target is Pantothenate synthetase (Mycobacterium tuberculosis (strain ATCC 25618 / H37Rv)) (UniProt P9WIL5). Kind of assay: Recombinant Mtb pantothenate synthetase (PanC) inhibitors, coupled enzyme, confirmatory (AID 375).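 Further: 0% = full reaction with vehicle and 100% = no enzyme background.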 The conditions noted are these: coupled enzyme assay; at 10 µM, stronger effect = higher value.
Sequence of Pantothenate synthetase (Mycobacterium tuberculosis (strain ATCC 25618 / H37Rv)) (P9WIL5 whole entry, looked up): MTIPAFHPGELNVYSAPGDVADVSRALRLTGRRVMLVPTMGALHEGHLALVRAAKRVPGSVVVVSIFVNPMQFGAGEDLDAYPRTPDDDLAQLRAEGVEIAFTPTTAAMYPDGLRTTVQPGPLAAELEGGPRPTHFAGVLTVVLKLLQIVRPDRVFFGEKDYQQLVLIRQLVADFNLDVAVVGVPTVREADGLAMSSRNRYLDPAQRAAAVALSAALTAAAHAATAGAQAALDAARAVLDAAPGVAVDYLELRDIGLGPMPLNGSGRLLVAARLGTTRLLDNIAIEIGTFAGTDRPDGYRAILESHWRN
`COc1cc(C)c(-c2cc(C(=O)O)c(C)o2)cc1C(C)C`: the inhibition is 0%.

With `CC(C)c1ncc(C(O)c2cccc3ccccc23)n1C` (stereo not given), the inhibition is 0%. The value for `Cc1nn(C(=O)c2ccc3c(c2)OCO3)c(N)c1-c1ccccc1` was 0%; that for `Cc1cnc(NC(=O)C2=C(O)c3ccccc3S(=O)(=O)N2C)s1` was 0%. For the compound `Cc1ccc(S(=O)(=O)N2CCCC2C(=O)n2nc(C)cc2C)cc1` (stereo not given), the inhibition is 0%. The value for `O=C(CSc1nc(O)cc(=O)n1-c1ccccc1)N1CCCCC1` was 0%.

`Cc1cc(NS(=O)(=O)c2ccc(N)cc2)no1`: the inhibition is 1%. For `c1ccc2ncc(-n3cnnn3)cc2c1` the value was 0%. The value for `Nn1c(SCC(=O)NC2CCCCC2)nnc1-c1ccc(Cl)cc1` was 2%; that for `N#Cc1c(N)oc(-c2cccs2)c1-c1cccs1` was 1%. As for `Cn1ccnc1SCCC#N`, the inhibition is 7%.

For the compound `Cc1nc(N2CCC(C)CC2)c2c(C)c(C(=O)O)sc2n1`, the inhibition was 0%. The value for `CC(C)=CC(=O)Nc1ccc(Br)cc1` was 0%; that for `CCn1c(SCC(=O)Nc2ccc3c(c2)OCO3)nnc1-c1cnccn1` was 0%; that for `O=S(=O)(NCc1cn2ccsc2n1)c1ccc2c(c1)OCCO2` was 0%. On to `O=C(CP(=O)(c1ccccc1)c1ccccc1)N1CCCCC1`, for which the inhibition was 6%.

Turning to `c1ccc(Cn2nnnc2CN2CCCC2)cc1`, the inhibition is 0%. For the compound `CC(=O)N1CCN=C1SCc1c(F)cccc1Cl`, the inhibition is 2%. The value for `COc1cc(C(=O)NCC(=O)OCC(=O)c2ccc[nH]2)cc(OC)c1OC` was 2%; that for `COc1ccc(C(=O)Nc2nncs2)c(OC)c1` was 3%. For `COc1cc2c(cc1NC(=O)CSc1nnc(Cc3cccs3)n1C)oc1ccccc12` the value was 6%. The value for `CCOC(=O)c1cc2c(=O)n3cccc(C)c3nc2n(CC2CCCO2)c1=NC(C)=O` (stereo not given) was 7%; that for `CCOC(=O)c1ccc2nc(C)c3c(c2c1)OC(C)C3` (stereo not given) was 0%. Consider `C/C(=N\O)C(C)/[N+]([O-])=C/c1nc(C)c(C)n1O` (stereo not given), for which the inhibition is 0%. Regarding `CC(C(=O)NCc1cccnc1)N1C(=O)c2ccccc2C1=O` (stereo not given), the inhibition is 0%. Turning to `COc1ccc(CC(=O)NCc2cccs2)cc1`, the inhibition is 3%. The value for `O=C(O)Cc1ccc(-c2ccccc2)cc1` was 0%.

For the compound `C=CCOc1ccc(C2C(C(=O)c3ccco3)=C(O)C(=O)N2Cc2cccnc2)cc1` (stereo not given), the inhibition is 0%. The value for `CCc1nnc(NC(=O)c2ccc(COc3ccc(C)cc3)o2)s1` was 1%; that for `CC(=O)OCC(=O)c1ccc2ccn(C(C)=O)c2c1` was 3%.

Consider `Cc1ccn2cc(CCNC(=O)CC(C)(C)C)nc2c1`, for which the inhibition is 0%. Regarding `CC(C)(C)NC(=O)CN(Cc1cccs1)C(=O)c1csnn1`, the inhibition is 0%.

Take `CCOC(=O)c1ccc(Oc2cc(C)nc(SC)n2)cc1`: the inhibition was 0%. For `CCn1c(=O)c(C(=O)NCCc2ccccc2)c(O)c2ccccc21` the value was 0%; for `COc1cc(NC(=O)CN(c2cc(C)cc(C)c2)S(=O)(=O)c2c(C)noc2C)cc(OC)c1`, 0%; for `COC(=O)C1C2C=CC3(CN(CC4CCCO4)C(=O)C13)O2` (stereo not given), 0%. `CCc1ccc(N2CC(C(=O)OCC(=O)NC3CCS(=O)(=O)C3)CC2=O)cc1` (stereo not given): the inhibition was 0%. Consider `COc1ccc(CC(=O)NC2CCN(CC(=O)Nc3ccc4c(c3)OCCO4)CC2)cc1OC`, for which the inhibition is 0%. With `COc1ccc(-c2coc3c(CN4CCCCC4)c(O)c(CN4CCCCC4)c(O)c3c2=O)cc1`, the inhibition is 0%.

For the compound `COc1ccc(-n2c(SCC(N)=O)nc3sc4c(c3c2=O)CCN(C)C4)cc1`, the inhibition was 0%.
